# According to the supplement of paper PMC8728848:
# This excerpt belongs to a sample that is enriched for the strongest signals.
# B1: Sp8391B-bot-388-20-388 (Bacteroides ovatus) (protein)
# chain: GCQNNDENEQHYDNKLFISASNFTKEILFKAGDTNVETGLSVAIAKPEEHDIKVTMSPAPELLSTYKLAYYDETAVLLSEEHYSMPETSTTIKSGSIVSPELPIEFINTGELDIKTTYVLPVTIKSVEGIGVLQSAKTYYYVFRGASLINVVCNISRNRAYPDFKNDSKFNNLTENTMEILFKANSFPNTLNTLMGIESNYLLRIGDATIPNNQLQVATSVNNCTSADLQLESGKWYHVAVAFNKGNVKVYINGVEKLSGSTGKSSVSLGAKHTNEEDGSRCFWVGYSYKDDRYFDGVVSEVRIWNRALTAEEIQATNHFYTIEPESEGLIAYWKFDEGSGTVAKDYSVSGYDLTIEKEPKWESVSLPQ
# Columns and labels:
# Test in all cases: glycan array binding signal (z-score within array); higher = stronger binding
# Settings in all cases: glycan notation: IUPAC condensed, linker removed
# GalNAc4S6S(b1-4)GlcNAc = biological target: GalNAc4S6S(b1-4)GlcNAc
# In short: (§1)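 From the Consortium for Functional Glycomics database, 3228 arrays were curated, keeping only those whose protein sequence was available. Binding is given as a within-array Z-score averaged across arrays sharing a protein sequence and across linkers. Negative Z-scores can be read as non-binding.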
# [1] = biological target: Glc(a1-4)Glc(a1-4)Glc(a1-4)Glc
# In short: as §1
# [2] = biological target: GlcNAc(b1-2)Man(a1-3)[GlcNAc(b1-4)][GlcNAc(b1-2)Man(a1-6)]Man(b1-4)GlcNAc(b1-4)GlcNAc
# In short: as §1
# [3] = biological target: GlcNAc(b1-3)Gal(b1-4)GlcNAc(b1-3)Gal(b1-4)GlcNAc(b1-3)Gal(b1-4)GlcNAc(b1-2)Man(a1-3)[GlcNAc(b1-3)Gal(b1-4)GlcNAc(b1-3)Gal(b1-4)GlcNAc(b1-3)Gal(b1-4)GlcNAc(b1-2)Man(a1-6)]Man(b1-4)GlcNAc(b1-4)[Fuc(a1-6)]GlcNAc
# In short: as §1
# GlcNAc(b1-3)Man = biological target: GlcNAc(b1-3)Man
# In short: as §1
# [4] = biological target: GlcNAc(b1-4)GlcNAc(b1-4)GlcNAc
# In short: as §1
# [5] = biological target: Kdn(a2-3)Gal(b1-4)[Fuc(a1-3)]GlcNAc
# In short: as §1
# MurNAc(b1-4)GlcNAc = biological target: MurNAc(b1-4)GlcNAc
# In short: as §1
# [6] = biological target: Neu5Ac(a2-3)Gal(b1-3)GlcNAc
# In short: as §1
# [7] = biological target: Neu5Ac(a2-3)Gal(b1-3)GlcNAc(b1-2)Man(a1-3)[GlcNAc(b1-4)][Neu5Ac(a2-3)Gal(b1-3)GlcNAc(b1-2)Man(a1-6)]Man(b1-4)GlcNAc(b1-4)GlcNAc
# In short: as §1
# [8] = biological target: Neu5Ac(a2-3)Gal(b1-4)GlcNAc(b1-2)Man(a1-3)[Neu5Ac(a2-3)Gal(b1-4)GlcNAc(b1-2)Man(a1-6)]Man(b1-4)GlcNAc(b1-4)GlcNAc
# In short: as §1
# [9] = biological target: Neu5Ac(a2-3)Gal(b1-4)GlcNAc(b1-2)[Neu5Ac(a2-3)Gal(b1-4)GlcNAc(b1-6)]Man(a1-6)[Neu5Ac(a2-3)Gal(b1-4)GlcNAc(b1-2)Man(a1-3)]Man(b1-4)GlcNAc(b1-4)GlcNAc
# In short: as §1
# [10] = biological target: Neu5Ac(a2-3)Gal(b1-4)GlcNAc(b1-3)GalNAc
# In short: as §1
# [11] = biological target: Neu5Ac(a2-3)Gal6S(b1-4)GlcNAc
# In short: as §1
# [12] = biological target: Neu5Ac(a2-3)[GalNAc(b1-4)]Gal(b1-4)Glc
# In short: as §1
# [13] = biological target: Neu5Ac(a2-6)Gal(b1-3)GlcNAc(b1-3)[Gal(b1-4)GlcNAc(b1-6)]Gal(b1-4)Glc
# In short: as §1
# [14] = biological target: Neu5Ac(a2-6)Gal(b1-4)GlcNAc
# In short: as §1
# [15] = biological target: Neu5Ac(a2-6)Gal(b1-4)GlcNAc(b1-2)Man(a1-6)[Man(a1-3)]Man(b1-4)GlcNAc(b1-4)GlcNAc
# In short: as §1
# [16] = biological target: Neu5Ac(a2-6)Gal(b1-4)GlcNAc(b1-2)[Neu5Ac(a2-6)Gal(b1-4)GlcNAc(b1-4)]Man(a1-3)[GlcNAc(b1-4)][Neu5Ac(a2-6)Gal(b1-4)GlcNAc(b1-2)[Neu5Ac(a2-6)Gal(b1-4)GlcNAc(b1-6)]Man(a1-6)]Man(b1-4)GlcNAc(b1-4)GlcNAc
# In short: as §1
# [17] = biological target: Neu5Ac(a2-6)Gal(b1-4)GlcNAc(b1-6)[Gal(b1-3)]GalNAc
# In short: as §1
# [18] = biological target: Neu5Ac(a2-6)GalNAc(b1-4)GlcNAc6S
# In short: as §1
# [19] = biological target: Neu5Ac(a2-8)Neu5Ac(a2-3)[GalNAc(b1-4)]Gal(b1-4)Glc
# In short: as §1
# [20] = biological target: Neu5Ac(a2-8)Neu5Ac(a2-8)Neu5Ac(a2-3)Gal(b1-4)Glc
# In short: as §1
# [21] = biological target: Neu5Ac9Ac(a2-6)Gal(b1-4)GlcNAc
# In short: as §1
# [22] = biological target: Neu5Gc(a2-8)Neu5Gc(a2-3)Gal(b1-4)GlcNAc(b1-3)Gal(b1-4)GlcNAc
# In short: as §1
binder,measurement,setting,value
B1,glycan array binding signal (z-score),GalNAc4S6S(b1-4)GlcNAc,-0.043
same,glycan array binding signal (z-score),[1],-0.549
same,glycan array binding signal (z-score),[2],-0.101
same,glycan array binding signal (z-score),[3],2.65
same,glycan array binding signal (z-score),GlcNAc(b1-3)Man,0.083
same,glycan array binding signal (z-score),[4],-0.077
same,glycan array binding signal (z-score),[5],1.91
same,glycan array binding signal (z-score),MurNAc(b1-4)GlcNAc,-0.265
same,glycan array binding signal (z-score),[6],-0.213
same,glycan array binding signal (z-score),[7],-0.652
same,glycan array binding signal (z-score),[8],-0.533
same,glycan array binding signal (z-score),[9],0.918
same,glycan array binding signal (z-score),[10],-0.435
same,glycan array binding signal (z-score),[11],-0.501
same,glycan array binding signal (z-score),[12],0.131
same,glycan array binding signal (z-score),[13],6.14
same,glycan array binding signal (z-score),[14],-0.355
same,glycan array binding signal (z-score),[15],0.075
same,glycan array binding signal (z-score),[16],2.53
same,glycan array binding signal (z-score),[17],-0.211
same,glycan array binding signal (z-score),[18],-0.019
same,glycan array binding signal (z-score),[19],0.19
same,glycan array binding signal (z-score),[20],0.117
same,glycan array binding signal (z-score),[21],-0.27
same,glycan array binding signal (z-score),[22],-1.02
